TWEAK-Fn14 inh: inhibitors of TWEAK-Fn14 signaling, primary screen, luciferase reporter cells, uHTS; TWEAK-stimulated Fn14 reporter cells, luciferase luminescence, 8 h; inhibition, % at 10 µM; 2% of 360,000 active; in the data active means inhibition above about 50%
LGR2 antag: inhibitors of bursicon-induced LGR2 CRE-luciferase signal, primary screen, cell-based, HEK293, CRE-luciferase reporter, bursicon stimulation | AID 720647, 2013 | inhibition, % at 9.99 µM | Drosophila bursicon receptor LGR2 (rickets) | 0.35% of 380,000 active | bursicon-stimulated, 4 h;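 active means drop in luminescence signal, shown as inhibition above about 50% in the replicate tests, limit read from the data, passing the limit was not always enough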;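 further: agonist challenge used bursicon conditioned medium at about half maximal strength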
EWS-Fli block: EWS/Fli-driven NR0B1 reporter inhibitors, primary screen, A673 cells, NR0B1 luciferase, luminescence, MLPCN library; viability-normalised; inhibition, % at 12.6 µM; 0.67% of 350,000 active; AID 651661, 2012;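 active means mean inhibition of at least 50% after viability correction, with every replicate also passing that limit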;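 further: firefly luciferase signal divided by Alamar Blue viability fluorescence both relative to DMSO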
LMP1 NFkB inh: EBV LMP1-driven NF-kappaB luciferase reporter inhibitors, primary screen, cell-based, luminescence, single point. LMP1-induced NF-kappaB luciferase reporter cells. inhibition, % at 12.5 µM. 0.69% of 350,000 active. AID 504558, 2011; in the data active means inhibition above about 41%
PAX8 inh HTS: inhibitors of PAX8-driven TPO luciferase reporter, primary screen, RMG-I cells, single concentration. SteadyGlo, 24 h. inhibition, % at 12.6 µM. 1.2% of 360,000 active. AID 652154, 2013;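 active means mean replicate inhibition at least 60% with every replicate also reaching 60%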;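 further: luciferase light reporting Pax8 driven TPO promoter activity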
TROY NFkB inh: inhibitors of TROY-driven NF-kB signaling, primary screen, Q293 LMP1-TROYcd cells, NF-kB luciferase, uHTS; Q293 LMP1-TROYcd NF-kB luciferase reporter, 4 h; inhibition, % at 10 µM; 0.98% of 360,000 active;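 active means compounds whose plate-normalised and pattern-corrected inhibition of the luciferase reporter signal at the single screening dose is 50% or more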
A number is an active result; 0 = inactive; ? = inconclusive; - = no result shown; ! = not confirmed by another sample. An excerpt weighted towards active compounds, which were near 3.1% of everything screened.

SMILES	TWEAK-Fn14 inh	LGR2 antag	EWS-Fli block	LMP1 NFkB inh	PAX8 inh HTS	TROY NFkB inh
O=C(N/N=C/c1cccc(Oc2ccc([N+](=O)[O-])cc2[N+](=O)[O-])c1)c1cncc(Br)c1	0	0	-	0	-	59
O=C(C[C@H]1CC[C@@H]2[C@H](COC[C@@H](O)CN2C(=O)Nc2ccc(Cl)c(Cl)c2)O1)NCc1ccc(Cl)c(Cl)c1	-	0	0	-	0	-
O=C(Nc1ccc(N2CCCCC2)c(S(=O)(=O)Nc2ccccc2Cl)c1)c1cccnc1	0	0	0	0	0	0
COc1ccc(NC(=O)N(C)C[C@H]2Oc3c(NC(=O)Nc4ccc(F)cc4)cccc3C(=O)N([C@H](C)CO)C[C@H]2C)cc1	-	0	0	-	-	-
C[C@H](CO)N1C[C@H](C)[C@H](CN(C)C)OCCCC[C@H](C)Oc2ccc(NS(=O)(=O)c3ccccc3)cc2C1=O	-	0	0	-	0	-
COc1ccc(C(=O)/C=C2/C(=O)Nc3ccccc32)cc1OC	0	0	0	0	0	0
CC(=O)n1cc(N(C(=O)CCl)c2ccc(C)cc2)c2ccccc21	56	0	0	0	104	0
CCN=c1scc(-c2cccs2)n1/N=C/c1cc(OC)ccc1O	62	0	-	0	0	0
COc1ccc(NC(=O)N(C)C[C@H]2Oc3ccc(NC(=O)NC4CCCCC4)cc3CC(=O)N([C@H](C)CO)C[C@@H]2C)cc1	-	0	0	-	0	-
C[C@H]1CCCCO[C@H](CN(C)C(=O)Cc2ccccc2)[C@@H](C)CN([C@@H](C)CO)C(=O)c2cc(NS(=O)(=O)c3ccc(Cl)cc3)ccc2O1	-	0	0	-	0	-
COc1cccc(S(=O)(=O)N2CC3(CN(C(=O)Nc4ccc(F)cc4)[C@@H](CO)c4[nH]c5cc(OC)ccc5c43)C2)c1	-	0	0	-	-	-
Nc1ncnc2c(C3OC(CO)C(O)C3O)scc12 (stereo not drawn)	100	98	0	71	114	65
COc1cc(C)c(/C=C(\C#N)C(=O)Nc2cccc(C)c2)cc1C(C)C	86	0	0	0	0	84
Cn1c(-c2ccc(F)cc2)cnc1SCC(=O)N1CCCCC1	60	-	-	0	0	0
Cc1cc(C(=O)COC(=O)c2cccc(NS(C)(=O)=O)c2)c(C)n1CC1CCCO1 (stereo not drawn)	92	0	0	?	0	76
COc1cc(CNCCN2CCOCC2)ccc1OCc1ccccc1Cl	101	0	-	0	-	-
COc1ccc(C2=NO[C@@](CC(=O)O)(C(=O)Nc3ccc4c(c3)OCCO4)C2)cc1	0	0	0	0	0	55.2
COc1ccc(NC(=O)Nc2ccc3c(c2)CC(=O)N([C@@H](C)CO)C[C@@H](C)[C@H](CN(C)S(=O)(=O)c2ccccc2)O3)cc1	-	0	0	-	-	-
C=C1CC(COc2cc(=O)oc3ccccc23)(c2ccccc2)OC1=O (stereo not drawn)	67	-	?	67	0	58
C/C(=N\Nc1ccccc1[N+](=O)[O-])c1ccccc1O	0	0	0	0	0	0
C[C@H](CO)N1C[C@H](C)[C@@H](CN(C)Cc2ccccc2)Oc2cc(C#C[C@@H](C)O)ccc2S1(=O)=O	-	0	0	-	-	-
CC(C)c1ccc(OCC(=O)N2CCc3ccccc3C2)cc1	0	0	0	0	0	0
C[C@@H]1CN([C@H](C)CO)C(=O)Cc2cc(NC(=O)Nc3ccc(C(F)(F)F)cc3)ccc2O[C@@H]1CN(C)C(=O)Nc1ccc(C(F)(F)F)cc1	-	0	0	-	0	-
COc1ccc(S(=O)(=O)N(C)C[C@@H]2OCCCC[C@H](C)Oc3ccc(NS(=O)(=O)c4ccc(C)cc4)cc3C(=O)N([C@@H](C)CO)C[C@H]2C)cc1	-	0	0	-	0	-
Cn1c2c(c(=O)n(C)c1=O)C(C(F)(F)F)(C(F)(F)F)N=C(c1ccc(Cl)cc1)N2	62	-	-	0	-	57
SMILES	TWEAK-Fn14 inh	LGR2 antag	EWS-Fli block	LMP1 NFkB inh	PAX8 inh HTS	TROY NFkB inh
Cc1cccc(NC(=O)NCC2CCN(c3ccc(S(=O)(=O)N4CCOCC4)cc3)CC2)c1	0	0	0	0	0	54
COc1cc(/C=C/C(=O)c2ccc(C)cc2)ccc1OCC#N	87	0	0	0	0	0
COc1ccc(NC(=O)N(C)C[C@@H]2OCCCC[C@H](C)Oc3ccc(NS(=O)(=O)c4cn(C)cn4)cc3C(=O)N([C@H](C)CO)C[C@H]2C)cc1	-	0	0	-	0	-
COc1ccc2cc(-c3cc(C(=O)OCC(=O)NC4CCS(=O)(=O)C4)c4ccccc4n3)ccc2c1 (stereo not drawn)	0	0	-	50	0	0
CCN(CC(=O)NCc1ccc(Cl)cc1)C(=O)CN1C(=O)NC(CC)(c2ccccc2)C1=O (stereo not drawn)	91	0	-	0	0	0
CCN(CC)Cc1c(O)ccc2c1O/C(=C\C=C\c1ccccc1)C2=O	62.6	0	76.9	0	0	0
NC(=O)c1ccsc1NC(=O)CCS(=O)(=O)c1ccccc1	0	0	0	0	0	0
Cc1cccc(Cc2cnc(N3C(=N)SC(C)C3=O)s2)c1 (stereo not drawn)	0	0	0	0	0	67
C[C@H](CO)N1C[C@H](C)[C@H](CN(C)Cc2ccc(Cl)c(Cl)c2)Oc2ccc(NC(=O)CCCCCC(=O)Nc3ccccc3N)cc2CC1=O	-	0	0	-	68	-
CN(C)CCCn1c(N)c(C#N)c2nc3ccccc3nc21	55	0	0	0	0	0
CCN(CC(=O)NCc1ccc(Cl)cc1)C(=O)CN1C(=O)NC(C)(c2ccccc2)C1=O (stereo not drawn)	0	0	0	0	-	0
CCOc1ccc(-c2ccc(SCC)nn2)cc1	64	59	0	0	0	0
C[C@@H]1CN([C@@H](C)CO)S(=O)(=O)c2ccc(C#CC3(O)CCCC3)cc2O[C@@H]1CN(C)C(=O)c1cccnc1	-	0	0	-	0	-
O=C(C[C@@H]1C=C[C@H](NC(=O)CCN2CCCCC2)[C@H](CO)O1)Nc1ccccc1	-	0	0	-	0	-
O=C(C[C@@H]1CC[C@H]2[C@@H](COC[C@H](O)CN2S(=O)(=O)c2ccccc2)O1)NCC1CCCCC1	-	0	0	-	0	-
Oc1c(C(c2ccccn2)N2CCC(Cc3ccccc3)CC2)cc(Cl)c2cccnc12 (stereo not drawn)	-	-	0	-	83	-
Nc1ncnc2nc[nH]c12	0	0	0	59!	0	0
O=C1CN(S(=O)(=O)Cc2ccccc2)C[C@@H]2[C@@H](c3ccc(C#CCC4CCCC4)cc3)[C@@H](CO)N12	-	-	0	-	98.6	-
Cc1cccc(S(=O)(=O)N2CC[C@@H]3[C@H](CO)Nc4ccc(C5=CCCCC5)cc4[C@@H]32)c1	-	0	0	-	83	-
CCOc1ccc(OCc2cccc(C(=O)N/N=C/c3cccnc3)c2)cc1	0	?	-	74.8	0	0
CCCCS(=O)(=O)/C=C\C=C/S(=O)(=O)CCCC	79	-	-	92	-	0
O=C(CSc1nc2ccccc2c(=O)n1Cc1ccco1)c1ccc(F)cc1	58	-	-	0	-	64
CCNC(=O)Nc1ccc2c(c1)C(=O)N(C)[C@@H]1CC[C@H](CC(=O)NCc3ccc(F)cc3)O[C@H]1CO2	-	0	0	-	0	-
CNc1ccc(/C=C2\COc3ccccc3C2=O)cc1[N+](=O)[O-]	0	-	-	0	-	0
O=S(=O)(c1ccccc1F)N1CC[C@@H]2[C@H]1c1cc(-c3cccc(F)c3)ccc1N[C@@H]2CO	-	97	0	-	100	-

High-throughput results from PubChem BioAssay.
